# JMJD2A Tudor: qHTS Assay for Inhibitors of JMJD2A-Tudor Domain. Potency, µM (top dose mostly 114 µM), for the others: at the top dose activity change, negative = inhibition, most hits filed as inhibitors. 4.4% of 390,000 active. AlphaScreen JMJD2A-Tudor / H3K4me3 peptide binding. Lysine-specific demethylase 4A (Homo sapiens), O75164; further: potency means the concentration at half of the fitted maximal effect; on the % scale 0 is the no-effect control and ±100 the full control effect; nearly all actives have a fitted effect of over 50% in size
# Target sequence (O75164 whole entry, looked up, the tested form may be a part): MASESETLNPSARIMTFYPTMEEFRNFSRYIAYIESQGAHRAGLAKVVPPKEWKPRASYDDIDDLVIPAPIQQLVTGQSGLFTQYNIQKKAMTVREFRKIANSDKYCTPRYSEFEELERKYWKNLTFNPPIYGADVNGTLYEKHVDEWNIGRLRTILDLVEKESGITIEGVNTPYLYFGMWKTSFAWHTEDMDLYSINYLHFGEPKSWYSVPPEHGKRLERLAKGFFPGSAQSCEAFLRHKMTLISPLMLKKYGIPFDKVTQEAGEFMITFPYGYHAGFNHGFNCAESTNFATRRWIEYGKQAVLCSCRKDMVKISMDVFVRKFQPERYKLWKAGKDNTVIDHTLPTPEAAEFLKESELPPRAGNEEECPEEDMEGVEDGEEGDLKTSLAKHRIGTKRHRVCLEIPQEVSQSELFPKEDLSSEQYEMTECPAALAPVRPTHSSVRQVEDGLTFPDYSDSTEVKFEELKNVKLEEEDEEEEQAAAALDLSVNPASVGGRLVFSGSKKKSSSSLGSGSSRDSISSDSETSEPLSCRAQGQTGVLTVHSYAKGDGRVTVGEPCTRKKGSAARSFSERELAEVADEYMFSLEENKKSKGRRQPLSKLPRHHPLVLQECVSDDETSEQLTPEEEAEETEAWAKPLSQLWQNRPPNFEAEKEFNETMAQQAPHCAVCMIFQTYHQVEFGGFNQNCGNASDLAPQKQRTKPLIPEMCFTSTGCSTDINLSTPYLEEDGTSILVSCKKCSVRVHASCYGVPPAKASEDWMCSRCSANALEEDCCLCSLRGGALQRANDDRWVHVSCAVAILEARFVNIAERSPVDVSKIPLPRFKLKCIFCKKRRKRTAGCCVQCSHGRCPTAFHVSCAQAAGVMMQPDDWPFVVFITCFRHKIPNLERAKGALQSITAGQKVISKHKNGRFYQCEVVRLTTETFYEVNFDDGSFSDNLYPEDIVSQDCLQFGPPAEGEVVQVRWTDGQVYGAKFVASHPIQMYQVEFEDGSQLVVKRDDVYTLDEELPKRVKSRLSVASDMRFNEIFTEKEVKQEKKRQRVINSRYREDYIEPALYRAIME
# G9a inh-1: qHTS Assay for Inhibitors of Histone Lysine Methyltransferase G9a; 8.8% of 350,000 active; Histone-lysine N-methyltransferase EHMT2 (Homo sapiens), Q96KQ7; G9a H3K9 monomethylation, AlphaScreen, 2 h; Potency, µM (doses to about 102 µM), for inactives: at the top dose activity, negative = inhibition, hits mostly inhibitors; further: potency means the concentration at half of the fitted maximal effect; on the % scale 0 is the no-effect control and ±100 the full control effect; nearly all actives have a fitted effect of over 75% in size
#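 Compounds were preincubated with 20 nM G9a for 15 min, after which biotinylated H3K9 peptide (500 nM) and SAM (20 uM) started a 2 h room-temperature reaction. Monomethylated product was quantified by antibody-based AlphaScreen chemiluminescence.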
# PLK1 PBD inh: qHTS for Inhibitors of PLK1-PDB (polo-like kinase 1 - polo-box domain): Primary Screen | 2.8% of 360,000 active | AID 720504, 2013 | Potency, µM, for inactives: max response, negative = inhibition, most hits filed as inhibitors | Plk1 PBD binding of FITC phosphopeptide, fluorescence polarization | Serine/threonine-protein kinase PLK1 (Homo sapiens), P53350; further: potency means the concentration at half of the fitted maximal effect; series mostly up to about 57 µM; on the % scale 0 is the no-effect control and ±100 the full control effect; nearly all actives have a fitted effect of over 65% in size
# HP1b chromo inh: HTS for Inhibitors of HP1-beta Chromodomain Interactions with Methylated Histone Tails. Chromobox protein homolog 1 (Homo sapiens), P83916. AlphaScreen HP1-beta / biotin-H3K9me3 peptide binding. Potency, µM (doses to about 114 µM), for the others: at the top dose activity change, negative = inhibition, most hits filed as inhibitors. 0.56% of 390,000 active; further: potency means the concentration at half of the fitted maximal effect; nearly all actives have a fitted effect of over 70% in size
#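 AlphaScreen: HP1-beta (50 nM) preformed 30 min with biotin-H3(1-18)K9me3 peptide (50 nM) in PBS pH 7.4, 0.01% Tween-20. Compound added for 30 min at RT, then streptavidin donor/nickel chelate acceptor beads (10 ug/mL) for 30 min.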
# BAZ2B inh: qHTS Assay for Inhibitors of BAZ2B. AlphaScreen BAZ2B-H3K14Ac peptide displacement. Potency, µM (titrated, usually from 114 µM), for the others: at the top dose activity change, negative = inhibition, usual class: inhibitors. 4.4% of 360,000 active; further: potency means the concentration at half of the fitted maximal effect; on the % scale 0 is the no-effect control and ±100 the full control effect; nearly all actives have a fitted effect of over 60% in size
#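 In this displacement format the biotinylated H3(5-23) peptide acetylated at Lys14 serves as ligand at 50 nM, with BAZ2B at 50 nM in PBS pH 7.4 containing 0.01% Tween-20. Donor and acceptor beads are 10 ug/mL final.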
# PI5P4Ka inh: qHTS for Inhibitors of phosphatidylinositol 5-phosphate 4-kinase (PI5P4K); max response, %; Phosphatidylinositol 5-phosphate 4-kinase type-2 alpha (Homo sapiens), P48426; 1.2% of 330,000 active; PI5P4Kalpha enzyme, ADP-Glo luminescence, 60 min; hits give low values; active means max response of -50% or lower; inconclusive means between -30% and -50%; inactive means -30% or higher; further: value at the top dose of about 77 µM; on the % scale 0 is the no-effect control and ±100 the full control effect
#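 PI5P4Kalpha ADP-Glo assay; 5 microM ATP final; 60 min RT reaction; HEPES pH 7.4/EGTA/CHAPS, 5% DMSO; controls lacking substrate or enzyme; luminescent end-point.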
# JMJD2E confirm: Confirmation qHTS Assay for Inhibitors of Human Jumonji Domain Containing 2E (JMJD2E); shares compounds with JMJD2A Tudor; Recombinant JMJD2E, FDH-coupled NADH fluorescence (FDH is formaldehyde dehydrogenase); Potency, µM (doses to about 56.8 µM), for the others: at the top dose activity change, negative = inhibition, hits mostly inhibitors; 93% of 140 active
# FDH counter: Counterscreen for JMJD2E Inhibitors: qHTS Assay for Inhibitors of Formaldehyde Dehydrogenase (FDH) | 10% of 140 active | Potency, µM (series often up to 56.7 µM), for the others: at the top dose activity, negative = inhibition, hits mostly inhibitors | shares compounds with JMJD2A Tudor | FDH enzyme assay, NADH fluorescence kinetic | AID 2680, 2010
# G9a inh-2: qHTS Assay for Inhibitors of Histone Lysine Methyltransferase G9a: Hit Confirmation. G9a H3K9 monomethylation, AlphaScreen, 2 h. Potency, µM, usual class: inhibitors. shares compounds with JMJD2A Tudor. 89% of 370 active; further: potency means the concentration at half of the fitted maximal effect; nearly all actives have a fitted effect of over 65% in size
# RGS4 confirm: qHTS for Inhibitors of Regulator of G Protein Signaling(RGS) 4: Hit Validation | shares compounds with JMJD2A Tudor | RGS4 GAP activity, Transcreener GDP fluorescence polarization | Potency, µM, usual class: inhibitors | 80% of 25 active
# Numbers without * were called inactive; ? = inconclusive; . = not tested or not shown; [ ] = dose if it differs, or a comment. Most compounds without a hit are left out; they make up all but 12% or so of the library. Unless noted, the call rests on the fitted dose curve; in most records, active means well fitted curve in the direction sought with a large enough effect; inconclusive means small, poorly fitted or top-dose-only effect, or another doubt; inactive means no such curve, though single readings can be large; an effect the other way counts as inactive or inconclusive.
SMILES,JMJD2A Tudor,G9a inh-1,PLK1 PBD inh,HP1b chromo inh,BAZ2B inh,PI5P4Ka inh,G9a inh-2,others
NCCC(O)(P(=O)(O)O)P(=O)(O)O,.,33%[59 µM],.,.,.,.,.,
CO[C@@H]1CN(C)C(=O)c2cc(NC(=O)Nc3cc(F)ccc3F)ccc2OC[C@H](C)N(C(=O)c2cnccn2)C[C@@H]1C,.,.,-3%,.,.,5,.,
CCOC(=O)N1CCc2c(sc(NCc3ccc(N(C)C)cc3)c2C(=O)Nc2ccc(OC)cc2)C1,14µM*,2.8µM*,.,?,22µM*,.,3.6*,
Cc1ccc(Cl)cc1N1CCN(C(=O)c2ccc3c(c2)CCN3S(=O)(=O)c2ccccc2)CC1,-13%,-9%[59 µM],.,26%,-20%,.,.,
CC(=O)c1ccc(NC(=O)CSc2ccc(-c3cccs3)nn2)cc1,?,2.8µM*,.,28%,-21%,.,6.3*,
CN=C(N)NCCCC(N)C(=O)O (stereo not drawn),.,9%[12.7 µM],.,.,.,.,.,
COc1ccc(N2CCN(c3nc4ccccc4nc3NS(=O)(=O)c3ccccc3)CC2)cc1,50µM*,?,-25%,?,50µM*,1,7.9*,
CCOC(=O)N1CCc2c(sc(NCc3cccc(F)c3)c2C(=O)Nc2ccc(OC)cc2OC)C1,?,?,.,?,?,.,2.5*,
Cc1nc(-c2ccc([N+](=O)[O-])cc2)nc2[nH]ccc(=O)c12,-16%,27%,-2%,22%,-3%,0,.,
COc1ccccc1CNc1ccc(N2CCCCC2)cc1,32µM*,?,-22%,32µM*,13µM*,.,1.1*,
Cc1ccccc1NCc1ccc(O)c2ncccc12,28µM*,1.1µM*,3µM*,?,50µM*,.,.,JMJD2E confirm=1.4µM*;FDH counter=-13%
Cc1cccc(OCc2nnc(SCC(=O)Nc3cccc(C(=O)N4CCOCC4)c3)o2)c1C,-9%,2µM*,2%,12%,-21%,0,5*,
O=[N+]([O-])c1ccc2[nH]nc(-c3ccccc3)c2c1,12%,13%[59 µM],6%,29%,-8%,-6,.,
COc1cc2c(NC3CCN(C)CC3)nc(N3CCCN(C)CC3)nc2cc1OCCCCCN,.,.,.,.,.,.,.,RGS4 confirm=?
COc1cccc(CNc2ccc(N3CCCCC3)cc2)c1OC,35µM*,?,-14%,40µM*,14µM*,1,0.89*,
O=C(CC1Sc2ncnn2C1=O)Nc1ccc(Br)cc1 (stereo not drawn),25µM*,2µM*,-29%,?,-2%,?,0.18*,JMJD2E confirm=4µM*;FDH counter=0.28µM*
COc1ccc(-c2cc(C)no2)cc1S(=O)(=O)NCc1ccco1,-18%,?,.,19%,-19%,.,.,
C[C@@H](C(=O)NCc1ccccc1)[C@H]1C[C@]1(C)[C@H](NC(=O)OCc1ccccc1)c1ccccc1,-15%,?,-1%,41%,1%,1,.,
COc1ccc(Br)cc1CNc1ccc(O)cc1,?,?,30µM*,?,40µM*,-29,3.2*,
COc1ccc(-c2ccnc3cc(C(=O)O)nn23)cc1,-5%,-18%,8%,14%,?,3,.,
CCN(CC)c1ccc(NC(=O)CN2CCN(CC(=O)Nc3ccc(F)cc3)CC2)cc1,?,2.2µM*,1%,?,?,2,2.8*,
CC(=O)c1ccc(S(=O)(=O)N2CCCC(N(C)CCc3ccccn3)C2)cc1 (stereo not drawn),12%,?,-22%,29%,-20%,-2,?,
CCOC(=O)C1(C)CCCN(C(=O)c2ccc3c(c2)CCO3)C1 (stereo not drawn),.,.,6%,.,.,2,.,
Cc1ccc(C(=O)Nc2ccc(N3CCCC3)cc2)cc1,-4%,1.6µM*,-10%,31%,-8%,-3,1.3*,
CCOC(=O)c1ccccc1NC(=O)N(Cc1ccc(C)cc1)Cc1cccn1-c1nnc(N2CCCC2=O)s1,10%,0.79µM*,.,43%,-2%,.,?,
SMILES,JMJD2A Tudor,G9a inh-1,PLK1 PBD inh,HP1b chromo inh,BAZ2B inh,PI5P4Ka inh,G9a inh-2,others
Cc1ccc(/C=N/NC(=O)c2cc(-c3ccc(C)o3)[nH]n2)cc1,-12%,17%,-22%,4%,-11%,3,.,
COc1cc(-c2oc3ccc(C)cc3c(=O)c2O)cc(OC)c1OC,16%,2%[59 µM],.,70%,15%,.,.,
COc1cccc2cc(C(=O)N(Cc3cccs3)Cc3cccs3)c(=O)oc12,-2%,.,.,21%,.,.,.,
CCOc1ccc(NC(=O)c2c(NCc3cccnc3)sc3c2CCCC3)cc1,22µM*,2.8µM*,.,-11%,-29%,.,1.6*,
COc1ccc(-c2cc(C(F)(F)F)nc(S(C)(=O)=O)n2)cc1,-17%,-19%,?,31%,12%,0,.,
COc1nc(NC(=O)c2ccc(F)cc2)nc(OC)c1-c1ccccc1,-31%,-49%,-1%,7%,-1%,-13,.,
Oc1ccc(CNc2ccccc2)c2cccnc12,79µM*,1.3µM*,7.5µM*,?,32µM*,-55*,.,JMJD2E confirm=2µM*;FDH counter=-21%

# High-throughput results deposited in PubChem BioAssay by National Center for Advancing Translational Sciences (NCATS).
